Measured values published in PubChem BioAssay (Tox21).
Where “and” joins values, the source holds several entries; their conditions need not be identical. Identical values can stand only once. Unmarked numbers belong to inactive results. Records with an inconclusive call do not appear. Entries that show only a call come without a potency. Calls of active or inactive are those of the source. Unless noted, calls follow the shape of the dose curve; as a rule, active = well fitted curve in the direction sought with a large enough effect in the repeat runs; inconclusive = weak or mixed curves; inactive = no such curve, though single readings can be large; an effect the other way counts as inactive or inconclusive.

Key:
[1] = target: Acetylcholinesterase (Homo sapiens) (UniProt P22303); assay: Acetylcholinesterase (AChE) small molecule antagonists: enzyme-based qHTS assay (AID 1347397; calls by dose curve; also: nearly all actives have a fitted effect of over 55% in size; also: potency is read from the fitted curve at half-maximal effect); conditions: Potency: AChE enzyme activity inhibition
Summary of the method: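 Human recombinant acetylcholinesterase; substrate acetylthiocholine; thiocholine quantified with DTNB (colorimetric). Compound preincubation 30 min RT; reaction 10 min RT.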

[2] = target: Acetylcholinesterase (Homo sapiens) (UniProt P22303); assay: Acetylcholinesterase (AChE) small molecule antagonists: fluorescence cell-based qHTS assay (AID 1347398; calls by dose curve; also: nearly all actives have a fitted effect of over 50% in size; also: potency is read from the fitted curve at half-maximal effect); conditions: Potency: AChE activity
Summary of the method: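 Thiocholine generated from acetylthiocholine by SH-SY5Y cell AChE is detected with Thiolite Green (Ex/Em 490/520 nm) after 40 min at room temperature, following 30 min compound pretreatment at 37 C.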

[3] = target: Cytochrome P450 2D6 (Homo sapiens) (UniProt P10635); assay: Cytochrome P450 Family 2 Subfamily D Member 6 (CYP2D6) small molecule antagonists: luciferase reporter qHTS assay (AID 1671196); also: nearly all actives have a fitted effect of over 50% in size; also: potency is read from the fitted curve at half-maximal effect
Summary of the method: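 Each well received CYP2D6 with its proluciferin substrate and chemical, sat 10 min, then got NADPH regeneration solution for 1 h at room temperature. Luminescence in RLU served as the activity measure.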

[4] = target: Cytochrome P450 2C19 (Homo sapiens) (UniProt P33261); assay: Cytochrome P450 Family 2 Subfamily C Member 19 (CYP2C19) small molecule antagonists: luciferase reporter qHTS assay (AID 1671197); also: nearly all actives have a fitted effect of over 65% in size; also: potency is read from the fitted curve at half-maximal effect
Summary of the method: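 P450-Glo CYP2C19 screening system; proluciferin substrate; DMSO compound stocks; 10 min RT preincubation; NADPH regeneration, 1 h at 37C; luciferin detection reagent, 20 min RT; luminescence as RLU.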

[5] = target: Cytochrome P450 2C9 (Homo sapiens) (UniProt P11712); assay: Cytochrome P450 Family 2 Subfamily C Member 9 (CYP2C9) small molecule antagonists: luciferase reporter qHTS assay (AID 1671198); also: nearly all actives have a fitted effect of over 50% in size; also: potency is read from the fitted curve at half-maximal effect
Summary of the method: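 CYP2C9 activity was measured with a P450-Glo proluciferin substrate. Enzyme–substrate mix was held with compound for 10 min at room temperature, then NADPH regeneration solution was added for 1 h at 37C. Luciferin product was read as luminescence.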

[6] = target: Cytochrome P450 1A2 (Homo sapiens) (UniProt P05177); assay: Cytochrome P450 Family 1 Subfamily A Member 2 (CYP1A2) small molecule antagonists: luciferase reporter qHTS assay (AID 1671199); also: nearly all actives have a fitted effect of over 50% in size; also: potency is read from the fitted curve at half-maximal effect
Summary of the method: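 Enzymatic CYP1A2 assay, human, luminescent: 10 min compound–enzyme–substrate preincubation, 1 h NADPH-dependent turnover, 20 min detection step, room temperature throughout. Reduced light indicates lower CYP1A2 activity.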

[7] = target: Voltage-gated inwardly rectifying potassium channel KCNH2 (Homo sapiens) (UniProt Q12809); assay: Human Ether-a-go-go-Related Gene (hERG) channel small molecule antagonists: fluorescence cell-based qHTS assay (AID 1671200); also: nearly all actives have a fitted effect of over 50% in size; also: potency is read from the fitted curve at half-maximal effect
Summary of the method: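 hERG-U2OS cells plated overnight at 37 C, loaded with FluxOR II dye 1 h at RT in dark; after 10 min, thallium stimulus added. Fluorescence (480/540 nm) read kinetically for 2 min at 1 s intervals.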

[8] = target: Cytochrome P450 3A4 (Homo sapiens) (UniProt P08684); assay: Cytochrome P450 Family 3 Subfamily A Member 4 (CYP3A4) small molecule antagonists: luciferase reporter qHTS assay (AID 1671201); also: nearly all actives have a fitted effect of over 50% in size; also: potency is read from the fitted curve at half-maximal effect
Summary of the method: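 P450-Glo CYP3A4 luminescent assay: compounds preincubated 10 min at room temperature with enzyme and proluciferin substrate, NADPH regeneration added, 1 h room-temperature reaction, stopped with luciferin detection reagent; luminescence read after 20 min. Ketoconazole positive control.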

[9] = target: Acetylcholinesterase (Homo sapiens) (UniProt P22303); assay: Acetylcholinesterase (AChE) small molecule antagonists: enzyme-based qHTS assay with human liver microsomes (AID 1347399; calls by dose curve; also: nearly all actives have a fitted effect of over 60% in size); conditions: Potency: qHTS inhibition
Summary of the method: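 Recombinant human AChE (50 mU/mL in the enzyme mix) and human liver microsomes (0.25 mg/mL final) were preincubated with compound and NADPH (0.25 mg/mL final) for 30 min at 37 C. Acetylthiocholine/DTNB was then added; thiocholine was read colorimetrically after 10 min at room temperature.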

Sequence of Cytochrome P450 2C19 (Homo sapiens) (P33261 whole entry, looked up): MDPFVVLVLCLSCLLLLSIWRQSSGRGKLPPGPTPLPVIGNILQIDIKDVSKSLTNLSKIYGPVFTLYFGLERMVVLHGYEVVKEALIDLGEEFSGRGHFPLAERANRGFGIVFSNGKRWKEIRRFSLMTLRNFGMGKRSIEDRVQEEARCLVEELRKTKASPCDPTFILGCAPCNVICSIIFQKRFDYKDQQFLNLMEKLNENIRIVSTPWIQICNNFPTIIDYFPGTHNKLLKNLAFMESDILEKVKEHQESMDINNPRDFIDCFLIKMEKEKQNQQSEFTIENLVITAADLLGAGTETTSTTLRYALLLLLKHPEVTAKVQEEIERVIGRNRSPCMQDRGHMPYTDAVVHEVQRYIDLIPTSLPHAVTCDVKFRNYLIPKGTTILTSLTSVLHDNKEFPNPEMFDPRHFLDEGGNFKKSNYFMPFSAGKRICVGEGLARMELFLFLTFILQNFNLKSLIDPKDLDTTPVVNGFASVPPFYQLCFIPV
Sequence of Cytochrome P450 1A2 (Homo sapiens) (P05177 whole entry, looked up): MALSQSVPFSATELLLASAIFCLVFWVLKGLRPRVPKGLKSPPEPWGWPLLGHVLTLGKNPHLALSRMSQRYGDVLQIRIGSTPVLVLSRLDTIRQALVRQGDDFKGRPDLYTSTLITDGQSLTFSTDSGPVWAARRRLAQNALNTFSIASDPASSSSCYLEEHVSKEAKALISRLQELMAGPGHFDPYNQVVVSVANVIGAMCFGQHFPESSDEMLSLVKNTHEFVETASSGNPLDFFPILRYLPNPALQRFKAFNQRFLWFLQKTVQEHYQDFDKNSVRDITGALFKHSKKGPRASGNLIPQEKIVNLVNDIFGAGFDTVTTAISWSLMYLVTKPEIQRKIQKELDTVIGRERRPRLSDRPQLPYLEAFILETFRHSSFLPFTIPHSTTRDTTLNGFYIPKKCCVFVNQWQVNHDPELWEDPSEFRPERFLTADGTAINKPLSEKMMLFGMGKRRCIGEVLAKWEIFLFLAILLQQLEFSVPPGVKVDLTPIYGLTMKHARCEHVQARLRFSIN
Sequence of Cytochrome P450 2D6 (Homo sapiens) (P10635 whole entry, looked up): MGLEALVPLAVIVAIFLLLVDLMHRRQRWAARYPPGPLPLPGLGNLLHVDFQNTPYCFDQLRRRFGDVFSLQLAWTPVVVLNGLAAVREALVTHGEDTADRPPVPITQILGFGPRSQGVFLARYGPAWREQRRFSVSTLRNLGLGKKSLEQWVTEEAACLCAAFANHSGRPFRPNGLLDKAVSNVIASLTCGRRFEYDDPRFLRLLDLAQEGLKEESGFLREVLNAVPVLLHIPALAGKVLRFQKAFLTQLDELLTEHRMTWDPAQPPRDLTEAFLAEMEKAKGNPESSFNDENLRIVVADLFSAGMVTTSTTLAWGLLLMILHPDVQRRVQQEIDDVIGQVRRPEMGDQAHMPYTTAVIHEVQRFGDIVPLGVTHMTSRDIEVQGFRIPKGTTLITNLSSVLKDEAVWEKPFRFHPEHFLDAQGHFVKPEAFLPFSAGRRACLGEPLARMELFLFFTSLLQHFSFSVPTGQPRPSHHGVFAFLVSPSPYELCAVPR
Sequence of Cytochrome P450 3A4 (Homo sapiens) (P08684 whole entry, looked up): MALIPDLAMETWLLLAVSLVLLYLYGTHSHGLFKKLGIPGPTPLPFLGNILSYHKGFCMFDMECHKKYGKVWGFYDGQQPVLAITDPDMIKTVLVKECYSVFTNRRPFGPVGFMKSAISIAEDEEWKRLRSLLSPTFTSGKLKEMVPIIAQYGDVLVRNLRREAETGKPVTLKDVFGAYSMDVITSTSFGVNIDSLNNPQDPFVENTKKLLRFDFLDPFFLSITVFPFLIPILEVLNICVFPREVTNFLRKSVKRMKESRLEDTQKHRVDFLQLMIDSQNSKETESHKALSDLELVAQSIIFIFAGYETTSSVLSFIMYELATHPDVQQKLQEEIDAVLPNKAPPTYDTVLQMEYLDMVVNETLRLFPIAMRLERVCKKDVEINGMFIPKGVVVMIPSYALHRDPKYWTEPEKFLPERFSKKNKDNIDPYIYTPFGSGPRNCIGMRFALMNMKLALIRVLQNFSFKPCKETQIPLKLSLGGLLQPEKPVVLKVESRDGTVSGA
Sequence of Cytochrome P450 2C9 (Homo sapiens) (P11712 whole entry, looked up): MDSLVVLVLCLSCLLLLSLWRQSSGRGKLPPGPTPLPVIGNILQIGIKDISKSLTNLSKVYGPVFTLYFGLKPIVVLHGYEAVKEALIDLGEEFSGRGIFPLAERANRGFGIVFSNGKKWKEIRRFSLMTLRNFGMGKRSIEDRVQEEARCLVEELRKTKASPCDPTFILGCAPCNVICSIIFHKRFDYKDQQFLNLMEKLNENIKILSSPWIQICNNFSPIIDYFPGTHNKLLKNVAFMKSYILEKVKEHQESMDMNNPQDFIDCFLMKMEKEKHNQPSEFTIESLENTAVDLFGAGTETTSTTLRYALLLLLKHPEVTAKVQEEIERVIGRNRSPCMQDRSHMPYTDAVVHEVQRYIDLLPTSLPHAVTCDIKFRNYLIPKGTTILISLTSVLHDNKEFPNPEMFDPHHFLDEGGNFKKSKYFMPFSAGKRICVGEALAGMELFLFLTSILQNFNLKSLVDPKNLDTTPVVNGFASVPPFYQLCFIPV
Sequence of Voltage-gated inwardly rectifying potassium channel KCNH2 (Homo sapiens) (Q12809 whole entry, looked up): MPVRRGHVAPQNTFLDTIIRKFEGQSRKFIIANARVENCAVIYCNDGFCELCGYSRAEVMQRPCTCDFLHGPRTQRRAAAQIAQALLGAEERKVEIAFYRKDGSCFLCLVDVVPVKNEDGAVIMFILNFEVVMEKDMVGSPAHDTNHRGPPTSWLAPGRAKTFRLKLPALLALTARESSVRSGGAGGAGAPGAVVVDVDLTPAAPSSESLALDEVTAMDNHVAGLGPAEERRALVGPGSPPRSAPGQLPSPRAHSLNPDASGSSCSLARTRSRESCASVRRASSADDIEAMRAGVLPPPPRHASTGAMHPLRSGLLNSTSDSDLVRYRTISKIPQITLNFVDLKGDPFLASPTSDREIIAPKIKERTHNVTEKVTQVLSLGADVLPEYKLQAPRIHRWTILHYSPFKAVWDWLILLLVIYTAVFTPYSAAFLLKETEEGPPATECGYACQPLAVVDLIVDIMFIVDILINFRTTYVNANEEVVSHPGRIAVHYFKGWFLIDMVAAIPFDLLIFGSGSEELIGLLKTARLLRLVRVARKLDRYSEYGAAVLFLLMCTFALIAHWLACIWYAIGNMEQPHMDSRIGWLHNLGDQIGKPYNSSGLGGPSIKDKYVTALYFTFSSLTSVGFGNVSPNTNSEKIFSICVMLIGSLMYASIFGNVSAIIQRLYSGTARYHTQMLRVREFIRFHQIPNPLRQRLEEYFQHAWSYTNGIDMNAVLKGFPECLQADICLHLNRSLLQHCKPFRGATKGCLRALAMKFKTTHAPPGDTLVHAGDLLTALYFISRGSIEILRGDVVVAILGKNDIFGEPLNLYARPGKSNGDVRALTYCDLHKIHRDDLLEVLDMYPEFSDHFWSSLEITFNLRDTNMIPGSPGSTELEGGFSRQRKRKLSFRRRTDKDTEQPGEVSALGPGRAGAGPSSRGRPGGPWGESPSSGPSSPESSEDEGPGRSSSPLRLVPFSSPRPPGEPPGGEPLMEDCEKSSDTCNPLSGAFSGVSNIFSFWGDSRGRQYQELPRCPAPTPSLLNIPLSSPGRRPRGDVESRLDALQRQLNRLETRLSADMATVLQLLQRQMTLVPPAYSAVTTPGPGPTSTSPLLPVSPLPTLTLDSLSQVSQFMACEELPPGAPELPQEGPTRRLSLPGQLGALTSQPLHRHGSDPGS
Sequence of Acetylcholinesterase (Homo sapiens) (P22303 whole entry, looked up): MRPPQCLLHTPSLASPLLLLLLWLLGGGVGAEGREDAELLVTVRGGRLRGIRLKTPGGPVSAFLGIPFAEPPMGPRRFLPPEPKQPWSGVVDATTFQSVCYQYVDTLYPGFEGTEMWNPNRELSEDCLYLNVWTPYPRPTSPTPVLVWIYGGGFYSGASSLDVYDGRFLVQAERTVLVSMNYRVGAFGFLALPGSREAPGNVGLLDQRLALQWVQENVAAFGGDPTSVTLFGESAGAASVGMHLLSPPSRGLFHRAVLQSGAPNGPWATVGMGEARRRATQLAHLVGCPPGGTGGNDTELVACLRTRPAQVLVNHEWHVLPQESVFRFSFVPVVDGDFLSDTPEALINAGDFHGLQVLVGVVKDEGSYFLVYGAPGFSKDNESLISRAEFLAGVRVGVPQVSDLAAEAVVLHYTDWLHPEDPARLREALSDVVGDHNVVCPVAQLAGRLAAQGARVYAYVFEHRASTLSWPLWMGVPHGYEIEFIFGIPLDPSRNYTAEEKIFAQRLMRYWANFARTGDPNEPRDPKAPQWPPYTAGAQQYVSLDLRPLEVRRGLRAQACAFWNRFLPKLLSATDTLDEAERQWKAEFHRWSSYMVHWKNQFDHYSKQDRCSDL

SMILES	Potency [1]	Potency [2]	Potency [3]	Potency [4]	Potency [5]	Potency [6]	Potency [7]	Potency [8]	Potency [9]
N#Cc1sc2c(=O)c3ccccc3c(=O)c=2sc1C#N	inactive	63.3 µM (active)	35.6 µM (active)	3.99 µM (active)	3.17 µM (active)	31.7 µM (active)	21.9 µM (active)	17.8 µM (active)	–
Cc1cccc(Cc2cnc[nH]2)c1C	inactive	–	2.45 µM (active)	2.19 µM (active)	0.347 µM (active)	0.911 µM (active)	inactive	–	inactive
Oc1ccc(Cl)c(Cl)c1	inactive	inactive	–	–	inactive	39.3 µM (active)	inactive	–	–
CCOP(=O)(Sc1ccccc1)Sc1ccccc1	17.8 µM (active)	0.894 µM (active)	56.4 µM (active)	8.94 µM (active)	–	10 µM (active)	inactive	inactive	–
C=CCOC(=O)c1ccccc1N	inactive	inactive	63.7 µM (active)	25.4 µM (active)	35.8 µM (active)	7.15 µM (active)	inactive	40.2 µM (active)	–
O=C1C2(Cl)C3(Cl)C4(Cl)C(Cl)(Cl)C5(Cl)C3(Cl)C1(Cl)C5(Cl)C24Cl (stereo not given)	inactive	inactive	inactive	622 nM (active) and 961 nM (active)	–	inactive	12.1 µM (active) and 14.8 µM (active)	–	–
CCC(OC(C)=O)C(CC(C)NC)(c1ccccc1)c1ccccc1 (stereo not given)	inactive	inactive	14.3 µM (active)	32 µM (active)	inactive	inactive	8.78 µM (active)	–	–
ClC1(Cl)C2(Cl)C3(Cl)C4(Cl)C(Cl)(Cl)C5(Cl)C3(Cl)C1(Cl)C5(Cl)C24Cl (stereo not given)	inactive	inactive	inactive	inactive	–	inactive	inactive	inactive	–
Cc1c([N+](=O)[O-])cc2c(c1[N+](=O)[O-])C(C)(C)CC2(C)C	inactive	inactive	inactive	inactive	–	8.94 µM (active)	–	inactive	–
O=S(=O)(O)F	inactive	inactive	inactive	–	inactive	inactive	inactive	inactive	–
Nc1nc(N)c(N)c(N)n1	inactive	inactive	inactive	–	inactive	35.7 µM (active)	inactive	inactive	–
S=C=Nc1ccccc1	inactive	inactive	73.3 µM (active)	36.7 µM (active)	65.3 µM (active)	32.7 µM (active)	inactive	32.7 µM (active)	–
Fc1ccc(C(OCCN2CCN(CCCc3ccccc3)CC2)c2ccc(F)cc2)cc1	inactive	inactive	–	–	–	–	–	inactive	–
NC1CCC(CC2CCC(N)CC2)CC1 (stereo not given)	inactive	inactive	35 µM (active)	inactive	–	inactive	inactive	11.1 µM (active)	–
Nc1ccccc1-c1ccccc1	inactive	inactive	28.1 µM (active)	35.4 µM (active)	–	35.4 µM (active)	inactive	–	–
NC(=O)C(Cl)Cl	inactive	inactive	inactive	inactive	inactive	inactive	inactive	inactive	–
CCN(CC)C(=O)N[C@@H]1C=C2c3cccc4[nH]cc(c34)C[C@@H]2N(C)C1	inactive	–	–	–	–	–	–	–	inactive
O=C(O)[C@H](O)[C@@H](O)C(=O)O	inactive	inactive	–	–	–	–	inactive	–	–
ClCBr	inactive	inactive	inactive	inactive	inactive	inactive	inactive	inactive	–
Nc1c(Cl)c(Cl)c(Cl)c(Cl)c1Cl	inactive	inactive	–	inactive	inactive	1.3 µM (active)	inactive	–	–
N#CCCl	inactive	inactive	29.5 µM (active)	37.1 µM (active)	–	33.1 µM (active)	–	66 µM (active)	–
O=C1C(Cl)=C(Cl)C(=O)C(Cl)=C1Cl	inactive	35.5 µM (active) and 63.3 µM (active)	31.6 µM (active) and 25.2 µM (active)	7.94 µM (active) and 11.2 µM (active)	–	35.6 µM (active)	34.7 µM (active)	22.4 µM (active)	–
CCCCC/C=C\C/C=C\C/C=C\C/C=C\CCCC(=O)NCC(=O)O	inactive	inactive	15.5 µM (active)	inactive	13.8 µM (active)	inactive	inactive	inactive	–
COP(=S)(OC)Oc1nc(Cl)c(Cl)cc1Cl	inactive	inactive	inactive	79.6 µM (active)	25.2 µM (active)	44.8 µM (active)	inactive	11.2 µM (active)	–
ClC1=C(Cl)[C@]2(Cl)[C@@H]3[C@H]4C[C@H]([C@@H]5O[C@H]45)[C@@H]3[C@@]1(Cl)C2(Cl)Cl	inactive	inactive	inactive	63.3 µM (active)	–	–	inactive	–	–
